# Compound activity as filed in PubChem.
# Sampled rows, rich in hits. Any-hit rate of the full collection: about 4.7%.
# SARS 3CLpro inh – SARS-CoV 3CLpro protease inhibition; P0C6X7; recombinant SARS-CoV 3CLpro, quenched FRET peptide cleavage; inhibition, % at 6 µM; actives 0.14% (n = 290,000); AID 1706; in the data active means inhibition above about 12%
# CCHF vOTU inh – CCHFV vOTU protease inhibition; Pep-AMC fluorescence; inhibition, % at 11.5 µM; actives 0.55% (n = 370,000); AID 651958; further: 0% = vehicle wells with enzyme and 100% = no enzyme wells
# DUSP3 inh – inhibitors of human VHR1 phosphatase (DUSP3); inhibition, % at 13.3 µM; recombinant VHR phosphatase, pNPP absorbance; actives 0.52% (n = 290,000); in the data active means inhibition above about 50%
# GDH-TPI counter – GDH-TPI coupled enzyme inhibition counter-screen | GDH-TPI coupled enzyme counterscreen, NADH absorbance | inhibition, % at 4.8 µM | actives 1.2% (n = 360,000) | AID 588335;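 further: 0% = DMSO wells and 100% = wells lacking the enzyme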
# Mtb FBA inh – inhibitors of M. tuberculosis fructose-bisphosphate aldolase | AID 588726 | inhibition, % at 1 µM | purified M. tuberculosis FBA, fluorescence read-out | P9WQA3 | actives 2.3% (n = 360,000); in the data active means inhibition above about 27%;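 further: 0% = vehicle and 100% = reference inhibitor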
# RecA intein inh – Mtb RecA intein splicing inhibition; AID 2221; cell-free RecA intein splicing, fluorescence; actives 0.75% (n = 290,000); P9WHJ3; inhibition, % (concentration not given with the values); in the data active means inhibition above about 30%;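 further: 0% = vehicle wells and 100% = reference inhibitor control wells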
# * marks the source's active call; other numbers are inactive results; x = not tested or not shown; + = active, no number. Unless noted, no stated cut-off is given here; in the data, active means inhibition above about 30%; inactive means the rest.
SMILES,SARS 3CLpro inh,CCHF vOTU inh,DUSP3 inh,GDH-TPI counter,Mtb FBA inh,RecA intein inh
Cc1cc(-c2nn(-c3ccccc3F)cc2CN2CCCC(O)C2)c(C)s1 (stereo unspecified),3,5,53*,23,4,-1
CNC(=S)N(C)CCc1cc2c(c(OC)c1C=C1C(=O)NC(=O)NC1=O)OCO2,1,2,10,38*,-1,-2
O=C(COC(=O)C1CC1)NCc1ccccc1,x,3,x,6,2,x
COC(=O)c1ccc(/C=N/NC(=O)c2ccc3nc[nH]c3c2)cc1,3,17,-6,26,-2,-3
O=C(CSc1nnc(-c2ccccc2Cl)o1)Oc1ccc(Br)cc1,-5,5,14,4,-2,61*
Cc1ccc(OCC(=O)Nc2cc(C)on2)c([N+](=O)[O-])n1,-1,-7,26,-1,-1,-3
COc1ccc(C(O)c2ncc(-c3ccccc3OC)[nH]2)cc1F (stereo unspecified),x,15,x,3,-3,x
O=C(CC(C(=O)O)c1ccc(Cl)cc1Cl)c1ccc(Cl)cc1 (stereo unspecified),6,15,15,2,-5,-2
CC(=O)c1ccc(Nc2nc(C(N)C3CCCCC3)cs2)cc1 (stereo unspecified),x,9,x,34*,3,x
CC(C)N(Cc1ccccc1)C(=O)COC(=O)/C=C/c1cnc2ccccc2n1,-2,4,31,17,-2,-1
C/C(=N\NC(=O)c1ccccc1O)c1c(O)n(Cc2ccccc2)c(=O)[nH]c1=O,7,15,0,47*,7,6
COc1ccc(N2C(=O)CSC23C(=O)N2c4c(cccc43)C(C)=CC2(C)C)cc1 (stereo unspecified),5,6,-6,10,2,33*
C=CC(C)(C)c1[nH]cnc1/C=C1\NC(=O)C(C(C)C)NC1=O (stereo unspecified),x,0,14,32*,5,-1
CCN(CC)S(=O)(=O)c1ccc(N/N=C(\C)c2cccnc2)nc1,1,6,-7,35*,1,0
CC1(C)Cc2c(c(N3CCCC3)nc3sc4c(N5CCN(CCO)CC5)ncnc4c23)CO1,-9,-1,8,33*,10,x
CC(C)(C)NC(=O)c1cc2c(ccc3ccccc32)oc1=O,1,-35,4,5,80*,-2
CC(C)CN(c1ccccc1)S(=O)(=O)c1nnc(NC(=O)c2ccco2)s1,7,29,-10,35*,6,3
O=C(O)c1cc2c(ccc3ccccc32)oc1=O,-2,-231,10,10,+,-28
CCS(=O)(=O)Nc1ccc(C2=NN(C(=O)c3ccco3)C(c3cccs3)C2)cc1 (stereo unspecified),-4,26,14,46*,2,0
O=Cc1ccc(-c2cccs2)s1,x,-333,x,28,+,x
COC(=O)c1c(N)n(-c2ccc(NC(C)=O)cc2)c2nc3ccccc3nc12,0,-101,8,19,109*,-71
Oc1cc2ccccc2cc1-c1n[nH]c(=S)o1,3,5,14,18,6,-4
COc1ccc(NC(=O)N(C)C[C@@H]2OCCCC[C@@H](C)Oc3ccc(NS(C)(=O)=O)cc3C(=O)N([C@H](C)CO)C[C@@H]2C)cc1,x,2,x,x,x,x
CC(C)CCNc1nc(N)c([N+](=O)[O-])c(NCCO)n1,-3,11,16,50*,3,1
CCN(C(=O)COC(=O)c1ccccc1NCc1ccco1)c1c(N)n(Cc2ccccc2)c(=O)[nH]c1=O,x,-89,x,-4,142*,x
SMILES,SARS 3CLpro inh,CCHF vOTU inh,DUSP3 inh,GDH-TPI counter,Mtb FBA inh,RecA intein inh
COc1ccc(CNc2nc3nc(C)c(Cl)c(C)n3n2)cc1,2,-2,20,6,4,0
COc1ccc(CN2CCCC(C(=O)Nc3cccc(-n4cnnn4)c3)C2)c(C)c1C (stereo unspecified),4,14,-3,-1,-1,-6
C/C(=N\OCc1ccccc1)c1c(O)cc(C(C)C)n(-c2ccccc2)c1=O,-5,7,-17,-1,0,2
Cc1ccc2cc3cc(C(=O)NCCCN4CCCC4=O)oc3nc2c1,-6,-161,20,22,156*,-1
COc1ccccc1/C=C/C=N/NC(=O)CC1C(=O)NN=C1C (stereo unspecified),5,-7,17,37*,0,2
O=S(=O)(N/N=C\C=C\c1ccccc1)c1ccc(Br)cc1,0,21,29,39*,-2,-2
COc1ccc(S(=O)(=O)NCCc2cn3nc(C)c(C)nc3n2)cc1C,3,-60,21,10,22,-125
CN1CCN(C(=O)c2cccc(-c3cccc4nccn34)c2)CC1,x,-2,x,13,16,x
Cn1c(SCC(=O)Nc2ccc(NC(=O)c3ccccc3)cc2)nnc1-c1ccncc1,-1,2,52*,4,-1,-3
COc1ccccc1Oc1c(C)oc2c(CN3CCN(C)CC3)c(O)ccc2c1=O,3,-127,25,x,x,-2
N#Cc1c(C(F)(F)F)cc(-c2cccs2)nc1SCC(=O)O,6,5,-5,37*,2,-1
O=C(/C=C/c1ccc([N+](=O)[O-])s1)N1CCCC1,1,14,19,4,-4,-9
Cc1oc2c(CN(C)C)c(O)ccc2c(=O)c1-c1cscn1,0,-71,25,26,66*,-5
CCOc1ccccc1N1CC(C(=O)N(C)Cc2cccnc2)CC1=O (stereo unspecified),-12,-1,12,7,1,-1
COc1ccc(N/N=C(/C#N)S(=O)(=O)c2nsc(C)c2C#N)cc1,-8,-1,14,38*,-3,-1
Cc1cc(=O)oc2c3c(cc(OCC(=O)NCCC(=O)O)c12)OC(C)(C)CC3,1,-224,46,25,+,-2
CCOCCCn1c(=NC(=O)c2cccs2)c(C#N)cc2c(=O)n3cccc(C)c3nc21,-2,-71,1,13,+,-26
COc1ccc(/C=N/NC(=O)c2[nH]c3ccc(Br)cc3c2-c2ccccc2)c(C(=O)O)c1OC,1,4,5,39*,7,8
COc1ccc(/C=N/NC(=O)c2ccncc2)cc1CSc1nc2ccccc2s1,-1,0,-6,31*,2,19
COc1ccccc1NC(=O)Cn1c(C)nc2c(sc(=S)n2Cc2ccco2)c1=O,3,-5,17,32*,1,1
CCC(CC)NC(=O)COC(=O)CCC(=O)c1cccs1,-1,-9,52*,12,-2,-6
COc1c(/C=N/NC(=O)c2ccccc2O)c(CCN(C)C(C)=O)cc2c1OCO2,-3,-14,-2,21,-3,-4
COc1ccc(N(C)S(=O)(=O)c2cccc(C(=O)Nc3nc4ccccc4[nH]3)c2)cc1,3,-5,15,2,0,10
Cn1c(=O)c2[nH]c(N=NN3CCCCC3)nc2n(C)c1=O,x,-2,x,54*,-7,x
CCc1ccc(-c2cc(C)no2)cc1S(=O)(=O)NCCc1ccc(OC)c(OC)c1,3,-5,-10,14,1,-1
COc1ccc(-c2nc3c(C)cc(Br)cn3c2Cc2ccccc2C(F)(F)F)cc1OC,x,7,x,x,x,x
